20 compounds from PubChem BioAssay (Tox21) can be followed below.

Where “and” joins values, the source holds several entries; their conditions need not be identical. Identical values can stand only once. Inconclusive results are not listed. Unmarked numbers belong to inactive results. Calls of active or inactive are those of the source. Calls come from the whole dose curve; as a rule, active = well fitted curve in the direction sought with a large enough effect in the repeat runs; inconclusive = weak or mixed curves; inactive = no such curve, though single readings can be large; an effect the other way counts as inactive or inconclusive.

Assay [1] in a line: qHTS RealTime-Glo MT Cell Viability Assay in HEK293 cells - 16 hour (AID 1224872). For activity change, negative = cytotoxicity: top concentration of the series differs between compounds. Note: nearly all actives have a fitted effect of over 50% in size. Note: potency is the fitted concentration of half-maximal effect. The method in brief: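 Cells + reagent dispensed (600 cells/well, HEK293) → 5 h at 37 C/5% CO2 → 23 nL compound in DMSO pinned → 40 h at 37 C → luminescence read at 0, 8, 16, 24, 32, 40 h.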
A short description of assay [2]: qHTS RealTime-Glo MT Cell Viability Assay in HepG2 cells - 8 hour (AID 1224873). Note: nearly all actives have a fitted effect of over 55% in size. Note: potency is the fitted concentration of half-maximal effect. The gist of the method:
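HepG2 cells (600/well) mixed with RealTime-Glo MT reagent, settled 5 h at 37 C/5% CO2 before compound addition. Nonlytic NanoLuc luminescence from viable-cell prosubstrate reduction read repeatedly during 40 h treatment at 37 C.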

A short description of assay [3]: qHTS RealTime-Glo MT Cell Viability Assay in HEK293 cells - 40 hour (AID 1224874). Note: nearly all actives have a fitted effect of over 50% in size. Note: potency is the fitted concentration of half-maximal effect. The settings on record: RealTime-Glo luminescence; max response: hits give low values. The method in brief:
(§1)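 Kinetic, non-lysing viability readout. Seed HEK293 (600/well) with reagent, incubate 5 h at 37 C/5% CO2, pin 23 nL compound in DMSO, incubate at 37 C, read luminescence at 0, 8, 16, 24, 32, 40 h.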

Assay [4] is described as follows: A CellTox Green Cytotoxicity Assay to monitor cytotoxicity in HepG2 cells - 16 hour (AID 1224876). Note: nearly all actives have a fitted effect of over 45% in size. Note: potency is the fitted concentration of half-maximal effect. The gist of the method:
(§2)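 Cytotoxicity was tracked as dead-cell DNA fluorescence in HepG2 cells treated with test compounds at 37 C; each time-point value comes from one kinetic series spanning 0, 8, 16, 24, 32 and 40 h.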

Assay [5] in a line: qHTS RealTime-Glo MT Cell Viability Assay in HepG2 cells - 32 hour (AID 1224877). Note: nearly all actives have a fitted effect of over 55% in size. Note: potency is the fitted concentration of half-maximal effect. The method in brief:
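Real-time, nonlytic viability: 600 HepG2 cells/well mixed with NanoLuc enzyme plus prosubstrate; 5 h settle, compound (DMSO) added by pintool; luminescence monitored over 40 h at 37 C.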

Assay [6] is described as follows: A CellTox Green Cytotoxicity Assay to monitor cytotoxicity in HepG2 cells - 24 hour (AID 1224878). Note: nearly all actives have a fitted effect of over 45% in size. Note: potency is the fitted concentration of half-maximal effect. The method in brief: as §2
The nature of assay [7]: A CellTox Green Cytotoxicity Assay to monitor cytotoxicity in HepG2 cells - 40 hour (AID 1224879). Note: nearly all actives have a fitted effect of over 40% in size. Note: potency is the fitted concentration of half-maximal effect. The method in brief:
as §2

Assay [8] can be described thus: qHTS RealTime-Glo MT Cell Viability Assay in HEK293 cells - 0 hour (AID 1224880). Note: top concentration of the series differs between compounds; nearly all actives have a fitted effect of over 45% in size. The method in brief:
as §1

Assay [9] in a line: A CellTox Green Cytotoxicity Assay to monitor cytotoxicity in HEK293 cells - 32 hour (AID 1224881). Note: nearly all actives have a fitted effect of over 40% in size. Note: potency is the fitted concentration of half-maximal effect. The gist of the method:
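Real-time, in one plate: 600 HEK293 cells/well with dead-cell DNA dye, pinned compound after 5 h, 37 C incubation over 40 h; viable cells give no appreciable fluorescence.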
% is set by controls: 0 for no effect and ±100 for the full control effect.

Regarding `CC(C)c1ccccc1N`, the Potency result in assay [1], in assay [2], in assay [4], in [5], in assay [6] and in [7] was “inactive” in each case. Moreover, the Potency entry in assay [8] and in [9] was “inactive” each time. In addition, the max response in assay [3] is 0.54%.
On to `CC(=O)Nc1ccc(O)cc1`, for which the Potency entry in assay [1], in assay [2], in assay [4], in assay [5], in [6] and in assay [7] was “inactive” each time. Also, the Potency entry in [8] and in assay [9] was “inactive” throughout. Also, the max response in assay [3] is 7.7% and -11.8% and 15.1%.
Take `CC(C)=CCCC(C)O` (configuration not stated): the Potency result in assay [1], in assay [2], in [4], in [5], in [6] and in assay [7] was “inactive” each time. Besides, the Potency result in assay [8] and in assay [9] was “inactive” throughout. Further, the max response in assay [3] is 0.513%.
Turning to `CC1(C)C(=O)N(CO)C(=O)N1CO`, the Potency result in assay [1], in assay [2], in assay [4], in [7] and in [8] was “inactive” throughout. Further, the max response in assay [3] is 2.01%.
Regarding `COCC(=O)O[C@]1(CCN(C)CCCc2nc3ccccc3[nH]2)CCc2cc(F)ccc2[C@@H]1C(C)C`, the Potency was 5.35 µM (active) in assay [1]; 21.3 µM (active) in [2]; 6.74 µM (active) in assay [3]; 19 µM (active) in assay [4]; 13.4 µM (active) in assay [5]; 13.4 µM (active) in assay [6]. For the same compound, the Potency in assay [7] is 10.7 µM (active); in assay [9] it was 21.3 µM (active). The Potency entry in assay [8] is “inactive”.
As to `COc1ccccc1C=O`, the Potency result in assay [1], in [2], in assay [4], in assay [5], in assay [6] and in assay [7] was “inactive” each time. Also, the Potency entry in [8] and in assay [9] was “inactive” in each case. Besides, the max response in assay [3] was 3.17%.
In the case of `c1ccc(Sc2ccccc2)cc1`, the Potency result in [1], in assay [2], in assay [4], in assay [5], in assay [6] and in assay [8] was “inactive” throughout. Also, the Potency entry in assay [9] is “inactive”. In addition, the max response in [3] is 1.6%.
Regarding `O=c1cccc[nH]1`, the Potency result in assay [1], in assay [2], in assay [4], in [5], in [6] and in assay [7] was “inactive” in each case. Besides, the Potency entry in assay [8] and in assay [9] was “inactive” throughout. In addition, the max response in assay [3] is 12.2%.
Consider `CCCCCCCOC(=O)c1ccccc1C(=O)OCCCCCCC`, for which the Potency result in assay [1], in assay [2], in assay [4], in assay [5], in assay [6] and in assay [7] was “inactive” in each case. The Potency result in assay [8] and in assay [9] was “inactive” in each case. For the same compound, the max response in assay [3] is -16.7%.
Take `CCCCCCCCCCCCCCCCCO`: the activity change, negative = cytotoxicity in assay [1] is -0.33% [at 15.8 µM]; in [8], -0.227% [at 15.8 µM]. Moreover, the viability change, negative = cytotoxic in assay [2] was 4.95% [at 15.8 µM]. Further, the max response in assay [3] was 0.671%. Also, the cytotoxicity increase was 1.01% [at 15.8 µM] in assay [4], 4.05% [at 15.8 µM] in assay [7] and -22.2% [at 15.8 µM] in assay [9]. Also, in [5], the activity change, negative = cytotoxic is -2.69% [at 15.8 µM].
For the compound `Oc1ccc(-c2ccccc2)c(Cl)c1`, the Potency in [1] was 24.5 µM (active); in assay [3], 21.9 µM (active); in assay [4], 49 µM (active); in assay [6] it was 49 µM (active); in [7], 49 µM (active). Moreover, the Potency result in assay [2], in assay [5] and in assay [8] was “inactive” each time.
On to `CC(C)=CCCC(C)CCOC(=O)C(C)C` (configuration not stated), for which the Potency result in [1], in assay [2], in assay [4], in assay [5], in [6] and in assay [7] was “inactive” in each case. The Potency entry in assay [8] and in assay [9] was “inactive” each time. Besides, the max response in assay [3] is 12.8%.
For `ClC/C=C\CCl`, the Potency entry in [1], in assay [2], in assay [4], in [5], in assay [6] and in assay [7] was “inactive” throughout. The Potency result in assay [8] and in [9] was “inactive” throughout. For the same compound, the max response in assay [3] was -46.5%.
For the compound `C=C[C@](C)(O)CC[C@@H]1[C@@]2(C)CCCC(C)(C)[C@@H]2CC[C@@]1(C)O`, the Potency in assay [1] was 19.5 µM (active); in [2], 49 µM (active); in [3] it was 21.9 µM (active); in assay [4], 54.9 µM (active); in [5] it was 54.9 µM (active); in assay [6], 49 µM (active). For the same compound, the Potency in [7] is 49 µM (active); in [9] it was 43.6 µM (active). The Potency result in [8] was “inactive”.
As for `CC1CNCC(C)O1` (configuration not stated), the Potency result in assay [1], in [2], in assay [4], in assay [5], in assay [6] and in assay [7] was “inactive” each time. Besides, the Potency entry in assay [8] and in [9] was “inactive” in each case. Besides, in [3], the max response was 11.7%.
`O=C(O)CC(=O)O`: the Potency entry in [1], in assay [2], in [4], in assay [5], in [6] and in assay [7] was “inactive” in each case. Further, the Potency entry in [8] and in [9] was “inactive” in each case. In addition, the max response in assay [3] was 11.5%.
With `Cc1cncc(C)c1`, the Potency entry in [1], in assay [2], in [4], in assay [5], in assay [6] and in assay [7] was “inactive” in each case. Further, in assay [8], the Potency entry was “inactive”. Further, the max response in assay [3] was 0.584%.
For the compound `CC(C)=CC1CC(C)CCO1` (configuration not stated), the Potency result in assay [1], in assay [2], in assay [4], in [5], in [6] and in [7] was “inactive” each time. Also, the Potency entry in assay [8] and in assay [9] was “inactive” in each case. Moreover, in assay [3], the max response is 2.02%.
Consider `CC(C)(C)C1=CC(=O)C=C(C(C)(C)C)C1=O`, for which the Potency entry in assay [1], in assay [2], in [4], in assay [5], in [6] and in assay [7] was “inactive” throughout. In assay [8], the Potency result was “inactive”. Also, the max response in assay [3] was 11.2%.
For `CCN1CCN(c2cc(-c3ccc(F)cc3)c3c(n2)CCCCCC3)CC1`, the activity change, negative = cytotoxicity is 2.72% [at 15.8 µM] in assay [1] and 9.2% [at 15.8 µM] in assay [8]. For the same compound, the viability change, negative = cytotoxic in assay [2] was 1.26% [at 15.8 µM]. In assay [3], the max response is -18.7%. Besides, the cytotoxicity increase in [4] was 12.3% [at 15.8 µM]; in assay [9] it was 10% [at 15.8 µM]. For the same compound, in assay [5], the activity change, negative = cytotoxic is -10.2% [at 15.8 µM]. In addition, the cytotoxicity in assay [6] was 24% [at 15.8 µM]. Moreover, the Potency in assay [7] is 11.7 µM (active).
